The record followed here is PubChem BioAssay (NCI).

Common to all, as to experiment: NCI-60 one-dose screen, 48 h (100 = growth as untreated, 0 = no growth, -100 = all killed)
What all share (conditions): 10 µM unless noted

Assay [1] deals with HCT-15 colon.
Assay [2] has as its system HT29 colon.
The test system of assay [3] is SNB-75 CNS.
In assay [4] the test system is SNB-19 CNS.
Assay [5] concerns U251 CNS.
The subject of assay [6] is PC-3 prostate.
Assay [7] has as its system SK-MEL-5 melanoma.
The test system of assay [8] is UACC-62 melanoma.
Assay [9] concerns LOX IMVI melanoma.
Assay [10] relates to SK-MEL-28 melanoma.

Molecules are shown by their SMILES. Compounds without any hit were thinned out: in the full panel of roughly 83,000, 20% have a hit.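 Method: cells in 96-well plates; compound added at one concentration; 48 h incubation; percent growth measured; values under 10 scored active.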 A number with no mark means an inactive call. Calls of active or inactive are those of the source.

For `CN(CCNCc1ccccn1)CCNCc1ccccn1`, the growth in assay [1] is 9.87% (active); in assay [2] it was 7.47% (active); in assay [3], 12.9%; in assay [4], 44.7%; in assay [5], 11%; in assay [6] it was 5.04% (active). Further, the growth in assay [7] is -31.7% (active); in [8], 4.5% (active); in assay [9] it was 9.32% (active); in assay [10], 10.7%.

As to `CCOc1ccc(Cc2nccc3cc(OCC)c(OCC)cc23)cc1OCC`, the growth in [1] was 59.8%; in assay [2], 25.2%; in assay [3], 99.6%; in [4], 62.5%; in assay [5], 62.8%; in assay [6], 52.9%. Moreover, the growth is 47.1% in [7], 50.7% in assay [8], 53.8% in assay [9] and 91.7% in assay [10].

For the molecule `CCN(CC)CCNCC(O)Cc1ccc(OC)cc1` (stereo not given), the growth in assay [1] is 112%; in [2], 77.4%; in assay [3], 110%; in assay [4] it was 98.9%; in assay [5], 94.5%; in assay [6], 76.2%. Also, the growth in assay [7] is 99.9%; in assay [8], 93.9%; in [9], 103%; in assay [10] it was 116%.

In the case of `Cc1cn(C2CC(N=[N+]=[N-])C(COP(=O)(O)OP(=O)(O)OP(=O)(O)O)O2)c(=O)[nH]c1=O` (stereo not given), the growth was 120% in [1]; 99.8% in assay [2]; 85.3% in assay [3]; 102% in assay [4]; 109% in [5]; 92.4% in [6]. Also, the growth is 106% in assay [7], 112% in assay [8], 101% in assay [9] and 99.1% in assay [10].

As to `O=C(NCCNc1nccc(-c2c(-c3cccc(O)c3)nc3sccn23)n1)c1ccccc1O`, the growth in [1] was 54.5%; in [2], 49.2%; in assay [3], 40.6%; in assay [4], 90.2%; in assay [5] it was 61.6%; in [6], 51.1%. Besides, the growth in [7] was 22.7%; in [8], 0.528% (active); in [9], 33.5%; in assay [10], 41.4%.

For the molecule `CCN(CC)CCNC(=O)c1c(C)[nH]c(/C=C2\C(=O)Nc3cc(NC(=O)NC(=O)c4ccc(OC)cc4F)ccc32)c1C`, the growth in assay [1] was 72.7%; in [2], 31.7%; in assay [3] it was 94%; in assay [4] it was 92.4%; in assay [5], 92.8%; in assay [6], 86.8%. For the same molecule, the growth in [7] is 85.3%; in assay [8], 104%; in [9] it was 97%; in [10], 99.7%.

Regarding `O=S1(=O)N(CCNc2nccc(-c3c(-c4cccc(O)c4)nc4sccn34)n2)CCN1Cc1ccccc1`, the growth is 55.7% in assay [1]; 37% in assay [2]; 70.4% in assay [3]; 113% in assay [4]; 69% in assay [5]; 63% in assay [6]. Besides, the growth in assay [7] is 30.6%; in [8], 20.7%; in assay [9] it was 28.6%; in assay [10], 60.2%.

`N#Cc1c2c(c(N)[nH]c1=O)C(=O)NC2(O)c1ccccc1` (stereo not given): the growth in assay [1] was 106%; in assay [2], 97%; in [3], 106%; in assay [4] it was 114%; in [5], 101%; in assay [6], 102%. The growth in assay [7] was 98.6%; in assay [8], 107%; in [9], 98.5%; in [10], 114%.

With `CCN(CC)CCC(C(=O)O)(c1ccccc1)c1ccccc1`, the growth is 103% in [1]; 94.9% in assay [2]; 86.8% in [3]; 104% in assay [4]; 109% in assay [5]; 103% in assay [6]. Further, the growth is 104% in assay [7], 97.9% in assay [8], 95.7% in [9] and 109% in assay [10].

For `COc1ccc(/C(=C/c2cc(OC)c(OC)c(OC)c2)[N+](=O)[O-])cc1`, the growth was -41.3% (active) in assay [1]; -14.2% (active) in assay [2]; 49.2% in assay [3]; 55.2% in assay [4]; 5.34% (active) in [5]; 35.1% in assay [6]. For the same molecule, the growth was 70.7% in assay [7], -7.25% (active) in assay [8], -80.3% (active) in assay [9] and 1.77% (active) in assay [10].

For the molecule `COC(=O)c1oc2c(C(=O)/C=C/c3ccc(OC)cc3)c(OCCN3CCOCC3)ccc2c1C`, the growth in assay [1] was -57% (active); in [2] it was -20.4% (active); in assay [3], -26.8% (active); in [4], -2.78% (active); in assay [5], -81.7% (active); in assay [6], 8.1% (active). In addition, the growth in [7] was -100% (active); in [8], -0.039% (active); in [9], -85.3% (active); in assay [10], 4.47% (active).

With `Cc1ccccc1C[P+](c1ccccc1)(c1ccccc1)c1ccccc1`, the growth is 107% in assay [1]; 10.5% in assay [2]; 9.33% (active) in assay [3]; 28.7% in assay [4]; 16.4% in [5]; 14.5% in assay [6]. In addition, the growth in assay [7] is -23.2% (active); in assay [8], 18.8%; in assay [9], 14.7%; in [10], 27.2%.

For the molecule `Cc1cccc(NC(=O)CCc2ccc(N3C(N)=NC(N)=NC3(C)C)cc2)c1`, the growth in assay [1] is 103%; in assay [2], 17.1%; in [3], 60.2%; in assay [4], 37%; in assay [5], 36.9%; in assay [6], 10.5%. Further, the growth is 26.9% in [7], 24.6% in assay [8], 18.7% in assay [9] and 69.9% in [10].

Consider `COc1ccccc1N1CCN(CCCOc2ccc(OCCCN3CCN(c4ccccc4OC)CC3)c(C(=O)c3cc(OC)c(OC)c(OC)c3)c2)CC1`, for which the growth was 140% in assay [1]; 101% in assay [2]; 120% in assay [3]; 102% in assay [4]; 118% in [5]; 95.9% in assay [6]. The growth in assay [7] was 87.6%; in [8], 109%; in assay [9], 116%; in [10] it was 115%.

Regarding `COC(=O)CCCNS(=O)(=O)c1cc(C(=O)Nc2ccc(NC(=O)c3cc(S(=O)(=O)NCCCC(=O)OC)c(O)c(O)c3O)cc2)c(O)c(O)c1O`, the growth in assay [1] was 92.1%; in assay [2], 79.8%; in assay [3], 95.1%; in assay [4] it was 96.1%; in assay [5] it was 70.3%; in assay [6], 83.3%. Besides, the growth in assay [7] was 93.6%; in assay [8], 76.7%; in [9], 2.88% (active); in [10] it was 110%.

Turning to `O=C1CCC(c2c(O)cc(O)c3c(=O)c(O)c(-c4ccc(O)c(O)c4)oc23)N1` (stereo not given), the growth in [1] was 102%; in [2], 84%; in [3], 99.2%; in assay [4], 108%; in [5], 101%; in [6], 93.3%. Besides, the growth was 101% in assay [7], 88.5% in assay [8], 96.9% in assay [9] and 102% in [10].

With `O=C(Nc1ccc(-n2ccc3c(NC(=O)c4ccccc4)ncnc32)cc1)c1cccc(C(F)(F)F)c1`, the growth in assay [1] is 19.7%; in assay [2], 22%; in assay [3], 63.9%; in assay [4], 57.4%; in assay [5], 27.3%; in assay [6], 43.7%. In addition, the growth was 33.1% in assay [7], 25.4% in assay [8], 3.47% (active) in assay [9] and 71.2% in assay [10].

For `COC1OCC(OS(=O)(=O)c2ccc(C)cc2)C(OC(=O)c2ccccc2)C1OC(=O)c1ccccc1` (stereo not given), the growth in assay [1] was 38.3%; in [2] it was 7.49% (active); in assay [3], 32.5%; in assay [4], 61.2%; in assay [5] it was 39.3%; in [6] it was 47.8%. The growth is 30.7% in [7], 36.1% in [8], 44.8% in assay [9] and 57.7% in assay [10].

In the case of `COc1ccccc1S(=O)(=O)Nc1ccc2c3c(cc(-c4cnn(C)c4)nc13)C(=O)N2C`, the growth in assay [1] was 27.6%; in assay [2], 18%; in assay [3] it was 26.6%; in assay [4], 50%; in assay [5], 52%; in assay [6], 42.1%. Moreover, the growth in assay [7] was 29.5%; in assay [8], 18.2%; in assay [9] it was 10.4%; in assay [10] it was 63.1%.

As to `CN1CCN(CC(O)COc2c(Br)c(Br)c(Br)c3c2OC(C)(C)C3)CC1` (stereo not given), the growth in [1] was 28.7%; in [2], -12.8% (active); in assay [3], 90.7%; in [4], 92.7%; in assay [5] it was 56.4%; in assay [6], 53%. Moreover, the growth was -86% (active) in [7], -59.5% (active) in assay [8], 4.05% (active) in assay [9] and -89.2% (active) in assay [10].

For the molecule `COC(=O)c1oc2c(C(C)=O)c(OCCCN(C)C)ccc2c1C`, the growth in assay [1] was 99.6%; in [2] it was 69.1%; in assay [3], 91.3%; in assay [4] it was 103%; in assay [5] it was 99.5%; in assay [6], 88.9%. In addition, the growth in [7] is 103%; in assay [8] it was 98.8%; in assay [9], 95%; in assay [10], 110%.

For the molecule `Cc1[nH]n(C(=O)c2ccncc2)c(=O)c1N=Nc1ccc(S(=O)(=O)Nc2ccncn2)cc1`, the growth in assay [1] is 112%; in [2], 109%; in assay [3], 93.9%; in assay [4] it was 105%; in [5] it was 105%; in [6] it was 100%. Besides, the growth in [7] is 106%; in [8] it was 98.8%; in assay [9] it was 93.6%; in assay [10], 112%.

On to `Cc1c(C(C)(C)C)cc(C(C)(C)C)c2c1CN(C)CO2`, for which the growth in [1] is 108%; in assay [2], 105%; in assay [3], 102%; in assay [4] it was 112%; in assay [5], 109%; in assay [6], 110%. For the same molecule, the growth in assay [7] is 127%; in assay [8] it was 114%; in [9], 106%; in assay [10], 102%.

`C=CC(C)(O)CCC1C(=C)CCC2C(C)(C)CCCC12C` (stereo not given): the growth was 97.3% in [1]; 70.1% in assay [2]; 91.3% in assay [3]; 111% in [4]; 104% in assay [5]; 112% in assay [6]. For the same molecule, the growth in [7] is 107%; in assay [8] it was 95.5%; in assay [9] it was 97.2%; in assay [10], 101%.

`Cc1cc(O[C@@H]2O[C@@H](C)[C@H](O)[C@@H](O)[C@H]2O)c2c3c(c(O[C@@H]4O[C@@H](C)[C@H](O)[C@@H](O)[C@H]4O)cc2c1)C(=O)c1c(O)cccc1C3=O`: the growth was 87.9% in [1]; 72.4% in [2]; 52.2% in [3]; 94.3% in [4]; 82% in [5]; 56.7% in assay [6]. Besides, the growth in assay [7] was 67.8%; in [8], 65.6%; in [9], 74%; in assay [10], 90.8%.

Regarding `CCOC(=O)C(C)(CSSCC(C)(NC(=O)c1ccc2ccccc2c1)C(=O)OCC)NC(=O)c1ccc2ccccc2c1` (stereo not given), the growth was 82.2% in [1]; 81.2% in assay [2]; 107% in assay [3]; 86% in assay [4]; 94.8% in [5]; 108% in assay [6]. Moreover, the growth in [7] is 109%; in [8], 96.1%; in [9], 89%; in assay [10] it was 132%.
